Hit rate of the full screen: of about 5,500 compounds, about 2,000 (36%) were called active. Inconclusive results (about 18%) are left out. The list shows a part of the results. Unmarked numbers belong to inactive results. Rule as the data show it: active = normalized growth mostly below about 0.91 (no sharp cut-off); inconclusive = no clear call, values can overlap the other calls; inactive = mostly above about 0.92.
Assay: chemical genetic growth profiling, strain panel (AID 1159580);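 also: tested at 20 µM; growth read once vehicle control cultures reached saturation at 30 °C; 1 = growth at the plate median or of vehicle wells; lower values mean less growth of the strain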
Conditions: growth OD

## O=C(O[C@@H]1Cc2c(O)cc(O)cc2O[C@@H]1c1cc(O)c(=O)c2c(O)c(O)cc([C@H]3Oc4cc(O)cc(O)c4C[C@H]3OC(=O)c3cc(O)c(O)c(O)c3)c2c1)c1cc(O)c(O)c(O)c1
S. cerevisiae deletion strains, locus YJR075W, strain HOC1, hits give low values
  normalized growth: 0.753 (active)
S. cerevisiae deletion strains, locus YKL009W, strain mrt4, hits give low values
  normalized growth: 1.06
S. cerevisiae deletion strains, locus YKL068W, hits give low values
  normalized growth: 1.04
S. cerevisiae deletion strains, locus YKL085W, strain MDH1 (second series), hits give low values
  normalized growth: 1.05
S. cerevisiae deletion strains, locus YKL085W, strain MDH1, hits give low values
  normalized growth: 1.05
S. cerevisiae deletion strains, locus YKL160W, strain elf1, hits give low values
  normalized growth: 0.71 (active)
S. cerevisiae deletion strains, locus YKL190W, strain CNB1, hits give low values
  normalized growth: 0.637 (active)
S. cerevisiae deletion strains, locus YKR001C, strain vps1, hits give low values
  normalized growth: 0.979
S. cerevisiae deletion strains, locus YKR026C, strain gcn3, hits give low values
  normalized growth: 0.971
S. cerevisiae deletion strains, locus YKR091W, strain srl3, hits give low values
  normalized growth: 0.927 (active)
S. cerevisiae deletion strains, locus YLL001W, strain dnm1, hits give low values
  normalized growth: 0.614 (active)
S. cerevisiae deletion strains, locus YLL026W, hits give low values
  normalized growth: 0.553 (active)
S. cerevisiae deletion strains, locus YLL041C, strain sdh2, hits give low values
  normalized growth: 0.661 (active)
S. cerevisiae deletion strains, locus YLR027C, strain aat2, hits give low values
  normalized growth: 0.407 (active)
S. cerevisiae deletion strains, locus YLR039C, strain RIC1, hits give low values
  normalized growth: 0.598 (active)
S. cerevisiae deletion strains, locus YLR058C, strain SHM2, hits give low values
  normalized growth: 0.525 (active)
S. cerevisiae deletion strains, locus YLR102C, strain apc9, hits give low values
  normalized growth: 1.04
S. cerevisiae deletion strains, locus YLR113W, strain HOG1, hits give low values
  normalized growth: 1.12
S. cerevisiae deletion strains, locus YLR221C, strain rsa3, hits give low values
  normalized growth: 0.573 (active)
S. cerevisiae deletion strains, locus YLR258W, strain gsy2, hits give low values
  normalized growth: 0.523 (active)
S. cerevisiae deletion strains, locus YLR262C, strain YPT6 (second series), hits give low values
  normalized growth: 0.539 (active)
S. cerevisiae deletion strains, locus YLR262C, strain YPT6, hits give low values
  normalized growth: 0.69
S. cerevisiae deletion strains, locus YLR268W, strain sec22, hits give low values
  normalized growth: 0.81 (active)
S. cerevisiae deletion strains, locus YLR320W, strain mms22, hits give low values
  normalized growth: 0.619 (active)
S. cerevisiae deletion strains, locus YLR330W, strain CHS5, hits give low values
  normalized growth: 0.898 (active)
S. cerevisiae deletion strains, locus YLR342W, strain FKS1 (second series), hits give low values
  normalized growth: 0.449 (active)
S. cerevisiae deletion strains, locus YLR342W, strain FKS1, hits give low values
  normalized growth: 0.447 (active)
S. cerevisiae deletion strains, locus YLR357W, strain rsc2, hits give low values
  normalized growth: 0.602 (active)
S. cerevisiae deletion strains, locus YLR370C, strain arc18, hits give low values
  normalized growth: 0.499 (active)
S. cerevisiae deletion strains, locus YLR371W, strain rom2, hits give low values
  normalized growth: 0.849 (active)
S. cerevisiae deletion strains, locus YLR384C, strain iki3, hits give low values
  normalized growth: 0.713 (active)
S. cerevisiae deletion strains, locus YLR418C, strain cdc73, hits give low values
  normalized growth: 0.583 (active)
S. cerevisiae deletion strains, locus YML016C, strain PPZ1, hits give low values
  normalized growth: 0.482 (active)
S. cerevisiae deletion strains, locus YML032C, strain rad52, hits give low values
  normalized growth: 1.05
S. cerevisiae deletion strains, locus YML120C, strain ndi1, hits give low values
  normalized growth: 0.634 (active)
S. cerevisiae deletion strains, locus YML124C, strain tub3, hits give low values
  normalized growth: 1.02
S. cerevisiae deletion strains, locus YMR058W, strain fet3, hits give low values
  normalized growth: 0.101 (active)
S. cerevisiae deletion strains, locus YMR078C, strain ctf18, hits give low values
  normalized growth: 1.02
S. cerevisiae deletion strains, locus YMR125W, strain sto1, hits give low values
  normalized growth: 1.04
S. cerevisiae deletion strains, locus YMR129W, hits give low values
  normalized growth: 0.604 (active)
S. cerevisiae deletion strains, locus YMR205C, strain PFK2, hits give low values
  normalized growth: 0.353 (active)
S. cerevisiae deletion strains, locus YMR223W, strain ubp8, hits give low values
  normalized growth: 0.979
S. cerevisiae deletion strains, locus YMR231W, strain pep5, hits give low values
  normalized growth: 0.158 (active)
S. cerevisiae deletion strains, locus YMR263W, strain SAP30, hits give low values
  normalized growth: 0.723 (active)
S. cerevisiae deletion strains, locus YMR307W, strain GAS1, hits give low values
  normalized growth: 0.481 (active)
S. cerevisiae deletion strains, locus YNL067W, strain RPL9B, hits give low values
  normalized growth: 0.699 (active)
S. cerevisiae deletion strains, locus YNL071W, strain lat1, hits give low values
  normalized growth: 0.607 (active)
S. cerevisiae deletion strains, locus YNL128W, strain TEP1, hits give low values
  normalized growth: 0.351 (active)
S. cerevisiae deletion strains, locus YNL153C, strain GIM3, hits give low values
  normalized growth: 0.741 (active)
S. cerevisiae deletion strains, locus YNL183C, strain NPR1, hits give low values
  normalized growth: 0.983
S. cerevisiae deletion strains, locus YNL209W, strain ssb2, hits give low values
  normalized growth: 0.149 (active)
S. cerevisiae deletion strains, locus YNL233W, strain BNI4, hits give low values
  normalized growth: 0.768 (active)
S. cerevisiae deletion strains, locus YNL248C, strain rpa49, hits give low values
  normalized growth: 0.863 (active)
S. cerevisiae deletion strains, locus YNL250W, strain rad50, hits give low values
  normalized growth: 1.02
S. cerevisiae deletion strains, locus YNL271C, strain bni1, hits give low values
  normalized growth: 1.03
S. cerevisiae deletion strains, locus YNL298W, strain CLA4, hits give low values
  normalized growth: 1.03
S. cerevisiae deletion strains, locus YNL307C, strain MCK1, hits give low values
  normalized growth: 1.04
S. cerevisiae deletion strains, locus YNL322C, strain KRE1 (second series), hits give low values
  normalized growth: 0.857 (active)
S. cerevisiae deletion strains, locus YNL322C, strain KRE1, hits give low values
  normalized growth: 0.569 (active)
S. cerevisiae deletion strains, locus YNR049C, strain mso1, hits give low values
  normalized growth: 0.913 (active)
S. cerevisiae deletion strains, locus YNR052C, strain pop2, hits give low values
  normalized growth: 0.975
S. cerevisiae deletion strains, locus YOL006C, strain TOP1, hits give low values
  normalized growth: 0.216 (active)
S. cerevisiae deletion strains, locus YOL012C, strain htz1
  normalized growth: 0.378
S. cerevisiae deletion strains, locus YOL147C, strain pex11, hits give low values
  normalized growth: 1.01
S. cerevisiae deletion strains, locus YOR001W, strain rrp6, hits give low values
  normalized growth: 0.57 (active)
S. cerevisiae deletion strains, locus YOR061W, strain CKA2, hits give low values
  normalized growth: 0.848 (active)
S. cerevisiae deletion strains, locus YOR069W, strain VPS5, hits give low values
  normalized growth: 0.891 (active)
S. cerevisiae deletion strains, locus YOR070C, strain gyp1, hits give low values
  normalized growth: 0.495 (active)
S. cerevisiae deletion strains, locus YOR080W, strain dia2, hits give low values
  normalized growth: 0.286 (active)
S. cerevisiae deletion strains, locus YOR083W, strain WHI5, hits give low values
  normalized growth: 0.543 (active)
S. cerevisiae deletion strains, locus YOR106W, strain vam3, hits give low values
  normalized growth: 0.119 (active)
S. cerevisiae deletion strains, locus YOR136W, strain idh2, hits give low values
  normalized growth: 0.99
S. cerevisiae deletion strains, locus YOR144C, strain elg1, hits give low values
  normalized growth: 1.01
S. cerevisiae deletion strains, locus YOR184W, strain ser1, hits give low values
  normalized growth: 0.857 (active)
S. cerevisiae deletion strains, locus YOR231W, strain MKK1, hits give low values
  normalized growth: 1.04
S. cerevisiae deletion strains, locus YOR265W, strain rbl2, hits give low values
  normalized growth: 0.658 (active)
S. cerevisiae deletion strains, locus YOR270C, strain vph1, hits give low values
  normalized growth: 0.223 (active)
S. cerevisiae deletion strains, locus YOR290C, strain snf2, hits give low values
  normalized growth: 0.496 (active)
S. cerevisiae deletion strains, locus YOR316C, strain cot1, hits give low values
  normalized growth: 1.04
S. cerevisiae deletion strains, locus YPL051W, strain arl3, hits give low values
  normalized growth: 0.263 (active)
S. cerevisiae deletion strains, locus YPL055C, strain LGE1, hits give low values
  normalized growth: 0.473 (active)
S. cerevisiae deletion strains, locus YPL078C, strain atp4, hits give low values
  normalized growth: 0.705 (active)
S. cerevisiae deletion strains, locus YPL106C, strain sse1, hits give low values
  normalized growth: 0.593 (active)
S. cerevisiae deletion strains, locus YPL240C, strain hsp82, hits give low values
  normalized growth: 0.679 (active)
S. cerevisiae deletion strains, locus YPL241C, strain CIN2, hits give low values
  normalized growth: 0.922 (active)
S. cerevisiae deletion strains, locus YPL256C, strain CLN2, hits give low values
  normalized growth: 1.15
S. cerevisiae deletion strains, locus YPR119W, strain clb2, hits give low values
  normalized growth: 1.03
S. cerevisiae deletion strains, locus YPR141C, strain kar3, hits give low values
  normalized growth: 1.03
S. cerevisiae deletion strains, locus YPR163C, strain tif3, hits give low values
  normalized growth: 1.02
S. cerevisiae deletion strains, locus YPR167C, strain met16, hits give low values
  normalized growth: 1.02
S. cerevisiae deletion strains, strain wtn01, hits give low values
  normalized growth: 0.808 (active)
S. cerevisiae strains, strain wild type, hits give low values
  normalized growth: 0.491 (active)
